The structures appear in SMILES notation. Inconclusive results are not listed. The source made the active and inactive calls. Unless noted, calls follow the shape of the dose curve; as a rule, active = well fitted curve in either direction with a large enough effect (not every such curve was filed as active); inconclusive = small, poorly fitted or top-dose-only effect, or another doubt; inactive = flat fitted curve, though single readings scatter.

Experiment [1] addresses Lysosomal acid glucosylceramidase (Homo sapiens) (UniProt P04062). As to the kind of experiment: Glucocerebrosidase-p2 (AID 348; in the data active = potency below about 10 µM; also: potency is read from the fitted curve at half-maximal effect). The settings on record: purified GBA, blue fluorogenic substrate, 40 min. In a few lines: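 Normal human glucocerebrosidase (0.2 nM) with blue fluorogenic substrate (80 uM final) in citrate/phosphate pH 5.9 with 10mM sodium taurocholate, 0.01% tween-20; 40 min RT, NaOH/glycine stop; fluorescence Ex 365/Em 440; AC50 from a titration from 0.6 nM upwards.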

Experiment [2] is described as follows: AP1 Signaling Pathway (AID 357).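 Also: ME-180 reporter cells stimulated with EGF at its EC50 level; % is scaled to controls: 0 for no effect and ±100 for the full control effect.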 The settings on record: ME-180 AP-1-bla reporter, EGF-induced, beta-lactamase ratio, 5 h; at 7.69 µM (top of the series) unless noted. In a few lines:
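AP-1-bla ME-180 cells, Opti-MEM + 0.5% dialyzed FBS, plated overnight 37 °C. Cpd titration + EC50 EGF, 5 h 37 °C. CCF4 2.5 h RT; ex 405, em 460/530 ratio → %activity, AC50.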

The nature of experiment [3]: NFAT Signaling Pathway (AID 444).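 Also: carbachol stimulus at about its EC50 of 1 µM final; % is scaled to controls: 0 for no effect and ±100 for the full control effect.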 As to conditions: Jurkat NFAT-bla M1, carbachol, beta-lactamase ratio, 5 h; at 7.69 µM (top of the series) unless noted. The procedure, abridged: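 Read-out: CCF4 FRET ratio (460 nm/530 nm) after 1 h RT dye loading, used for %activity and AC50 from titration series. Cells: Jurkat NFAT-β-lactamase/M1 line, treated with compound plus 1 uM carbachol for 5 h, 37 °C.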

Experiment [4] in a line: Stat Signaling Pathway (AID 446).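 Also: ME-180 cervical cancer cells given 40 pM IL-6 alongside compound; SIE-controlled beta-lactamase reporter measured as 460/530 nm FRET emission ratio; % is scaled to controls: 0 for no effect and ±100 for the full control effect.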 As to conditions: ME-180 (cervical carcinoma) SIE beta-lactamase reporter, IL-6 stimulated, 5 h; at 7.69 µM (top of the series) unless noted. In a few lines:
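FRET read-out (405 nm excitation, 460/530 nm emission) of a beta-lactamase reporter under a STAT-inducible element in ME-180 cervical carcinoma cells. Cells with compound receive 40 pM IL-6 for 5 h. Values are normalised to AC90 stimulation and AC90 JAK-inhibitor controls.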

For experiment [5], the target named is Glucocorticoid receptor (Homo sapiens) (UniProt P04150). Nature of the experiment: GR-EFC Redistribution (AID 451; calls by dose curve; also: potency is read from the fitted curve at half-maximal effect). As to conditions: CHO-K1 GR-EFC translocation, beta-gal luminescence, 2 h. The procedure, abridged:
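Translocation of GR-ED fusion to nuclear EA restores b-gal, read by luminescence after 1 h room-temperature detection. Engineered CHO-K1 biosensor cells, 1,000/well, exposed 2 h at 37 C to titrations up to 46 uM final.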

Experiment [6] has as its target Mitogen-activated protein kinase 10 (Mus musculus) (UniProt Q61831). As to the kind of experiment: JNK3 AlphaScreen Assay (AID 530).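 Also: kinase came from lysate of stimulated human HepG2 cells; signal reports phosphorylation of biotinylated GST-cJun 1-79 at Ser73 with 10 µM ATP; % is scaled to controls: 0 for no effect and ±100 for the full control effect.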 As to conditions: JNK3 lysate, c-Jun phosphorylation; series mostly up to 57.1 µM. In a few lines:
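Kinase buffer: 20 mM Tris-HCl pH 7.6, 10 mM MgCl2, 1 mM DTT, 0.1 mM Na3VO4, 0.01% Tween-20; ATP 10 uM. Substrate biotin-GST-cJun(1-79), enzyme from activated HepG2 lysates. Detection by Ser73 phospho-antibody AlphaScreen.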
A general note: Alpha assays give light when donor and acceptor beads are brought close together.

In experiment [7] the target is 3',5'-cyclic-AMP phosphodiesterase 4B (Homo sapiens) (UniProt Q07343). Nature of the experiment: qHTS Assay for Inhibitors of PDE-IV (AID 607; active = well fitted activation curve with a large enough effect in the main read-out, with a control signal flat, not every such curve was filed as active; also: % of control where 0% means no effect). As to conditions: HEK293 ACTOne CNG channel cells, membrane potential fluorescence; series mostly up to 22.9 µM. The procedure, abridged:
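Cell-based read-out of cAMP via a modified cyclic nucleotide-gated channel and membrane potential dye (535/590 nm) in HEK293 cells expressing PDE4 endogenously. Compounds tested up to 22.9 uM final; 100 uM RO 20-1724 reference.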
(In general: In qHTS, concentration-response curves come from the screen itself.)

Experiment [8] in a line: qHTS Assay for Lipid Storage Modulators (AID 1519; calls by dose curve). The settings on record: Drosophila S3 cells, BODIPY lipid droplet/cell ratio, laser cytometry, cells loaded with oleic acid; for activity change, negative = inhibition: at 57.5 µM (top of the series). The procedure, abridged: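 Cells seeded at 5,000 per well were treated with compounds over a concentration series and loaded with oleic acid (400 uM, as added). Lipid droplet fluorescence (488 nm excitation, 500-530 nm channel) was read by laser-scanning cytometry and normalized to 20 uM Triacsin C.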

Experiment [9] is described as follows: Primary qHTS for small molecule stabilizers of the endoplasmic reticulum resident proteome: Secreted ER Calcium Modulated Protein (SERCaMP) assay (AID 1508630; active = well fitted inhibition curve with a large enough effect; also: % is scaled to controls: 0 for no effect and ±100 for the full control effect). As to conditions: SH-SY5Y GLuc-SERCaMP (Gaussia luciferase released on ER calcium loss) secretion, thapsigargin, luminescence; series mostly up to 38.4 µM. In a few lines:
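The SH-SY5Y reporter protocol was run at 3 concentrations up to 38.3 uM (primary) or 11 concentrations (follow-up): 16 h compound, 100 nM thapsigargin for 4 h, then extracellular luciferase luminescence.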

The mark [10] stands for this setting: measured here: cell count channel max response.
The mark [11] stands for this setting: measured here: lipid channel max response.

Chain of Glucocorticoid receptor (Homo sapiens) (P04150 whole entry, looked up, the tested form may be a part): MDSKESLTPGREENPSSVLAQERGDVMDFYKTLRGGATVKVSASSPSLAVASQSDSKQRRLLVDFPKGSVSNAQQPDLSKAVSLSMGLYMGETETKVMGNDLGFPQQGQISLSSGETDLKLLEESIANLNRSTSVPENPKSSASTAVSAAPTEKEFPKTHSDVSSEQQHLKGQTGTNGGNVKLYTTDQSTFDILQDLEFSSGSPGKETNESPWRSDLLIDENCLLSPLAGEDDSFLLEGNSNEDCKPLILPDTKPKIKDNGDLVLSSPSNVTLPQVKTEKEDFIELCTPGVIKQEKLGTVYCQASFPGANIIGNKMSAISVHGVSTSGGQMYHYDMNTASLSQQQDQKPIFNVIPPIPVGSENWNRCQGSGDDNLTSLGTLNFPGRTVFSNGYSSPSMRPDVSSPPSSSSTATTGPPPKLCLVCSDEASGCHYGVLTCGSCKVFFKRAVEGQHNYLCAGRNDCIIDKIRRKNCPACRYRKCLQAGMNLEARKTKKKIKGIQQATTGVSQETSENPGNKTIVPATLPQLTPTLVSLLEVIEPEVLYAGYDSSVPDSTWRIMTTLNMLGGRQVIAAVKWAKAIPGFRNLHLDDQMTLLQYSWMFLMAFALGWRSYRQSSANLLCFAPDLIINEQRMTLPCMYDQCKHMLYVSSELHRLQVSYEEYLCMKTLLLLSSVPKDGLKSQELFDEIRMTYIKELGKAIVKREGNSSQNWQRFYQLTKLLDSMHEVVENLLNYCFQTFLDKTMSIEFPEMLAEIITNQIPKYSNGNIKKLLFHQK
Chain of Lysosomal acid glucosylceramidase (Homo sapiens) (P04062 whole entry, looked up): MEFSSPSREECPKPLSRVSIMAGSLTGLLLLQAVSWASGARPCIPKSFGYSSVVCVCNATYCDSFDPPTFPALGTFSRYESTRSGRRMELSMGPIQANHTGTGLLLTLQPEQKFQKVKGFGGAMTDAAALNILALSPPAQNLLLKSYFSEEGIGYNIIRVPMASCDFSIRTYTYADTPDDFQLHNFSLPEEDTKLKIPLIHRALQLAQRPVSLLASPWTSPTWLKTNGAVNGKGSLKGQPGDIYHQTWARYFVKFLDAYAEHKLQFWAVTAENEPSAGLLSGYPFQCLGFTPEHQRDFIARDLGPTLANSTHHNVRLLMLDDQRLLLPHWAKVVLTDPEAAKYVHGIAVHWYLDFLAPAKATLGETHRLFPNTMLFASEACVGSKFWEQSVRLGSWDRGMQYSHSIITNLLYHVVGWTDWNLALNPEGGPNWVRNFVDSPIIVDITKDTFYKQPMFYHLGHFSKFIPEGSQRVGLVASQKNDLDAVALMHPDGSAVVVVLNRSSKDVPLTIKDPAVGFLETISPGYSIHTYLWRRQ
Chain of 3',5'-cyclic-AMP phosphodiesterase 4B (Homo sapiens) (Q07343 whole entry, looked up): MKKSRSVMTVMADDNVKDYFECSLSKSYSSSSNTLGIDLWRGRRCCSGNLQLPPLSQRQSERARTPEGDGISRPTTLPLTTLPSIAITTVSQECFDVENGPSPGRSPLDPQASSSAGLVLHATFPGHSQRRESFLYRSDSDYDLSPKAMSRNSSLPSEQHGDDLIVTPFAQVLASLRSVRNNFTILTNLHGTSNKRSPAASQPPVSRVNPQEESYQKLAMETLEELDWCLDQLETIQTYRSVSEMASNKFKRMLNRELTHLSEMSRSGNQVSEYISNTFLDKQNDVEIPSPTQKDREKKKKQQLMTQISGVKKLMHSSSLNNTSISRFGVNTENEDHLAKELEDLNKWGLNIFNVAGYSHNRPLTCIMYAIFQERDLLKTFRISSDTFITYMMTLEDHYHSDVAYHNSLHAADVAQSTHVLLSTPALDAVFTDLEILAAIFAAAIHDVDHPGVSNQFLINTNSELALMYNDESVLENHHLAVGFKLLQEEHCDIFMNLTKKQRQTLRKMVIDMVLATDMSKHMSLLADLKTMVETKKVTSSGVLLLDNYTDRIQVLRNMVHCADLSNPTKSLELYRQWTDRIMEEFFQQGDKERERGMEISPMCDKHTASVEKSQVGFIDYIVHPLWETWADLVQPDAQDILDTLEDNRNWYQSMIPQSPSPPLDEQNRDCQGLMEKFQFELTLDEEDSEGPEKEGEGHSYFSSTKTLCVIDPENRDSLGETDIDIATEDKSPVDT

Turning to `COc1ccc(C(=O)N2CCC[C@@]3(CCN(c4ccccn4)C3)C2)cc1`, the Potency in experiment [1] was > 11.4 µM (inactive); in experiment [5], > 46 µM (inactive). Moreover, the activity change, negative = inhibition in [2] is -10.4% (inactive); in experiment [3], -4.97% (inactive); in [8] it was 5.2% (inactive). Moreover, the activity, negative = inhibition in experiment [4] is -7.47% (inactive). Besides, the Potency entry in experiment [6] and in experiment [7] was “inactive” throughout. In addition, the max response stood at 13.5% in experiment [8] (setting [10]) and 23.4% in [8] (setting [11]). For the same compound, the result in experiment [9] was inactive.
Turning to `COCC(=O)N1CCC2(CC1)CN(c1ccc(-c3ccccc3)cc1)C2`, the results for the Potency in [1] and in experiment [5] were > 11.4 µM (inactive) and > 46 µM (inactive), respectively. Also, the results for the activity change, negative = inhibition in [2], in [3] and in experiment [8] were 2.14% (inactive), 14.1% (inactive) and 2.72% (inactive), respectively. The activity, negative = inhibition in experiment [4] is -17.6% (inactive). Besides, the Potency entry in experiment [6] and in experiment [7] was “inactive” in each case. Also, the max response in experiment [8] (setting [10]) is -7.54%; in [8] (setting [11]) it was -3.13%. In addition, in experiment [9], the result was inactive.
As to `CC(=O)N1CCC2(CC1)CN(C(=O)Nc1cccc(C#N)c1)C2`, the values for the Potency in [1] and in [5] were > 11.4 µM (inactive) and > 46 µM (inactive), respectively. For the same compound, the activity change, negative = inhibition is -2.26% (inactive) in experiment [2], 4.7% (inactive) in experiment [3] and 2.51% (inactive) in experiment [8]. Besides, the activity, negative = inhibition in [4] is 11.4% (inactive). Further, the Potency result in experiment [6] and in experiment [7] was “inactive” each time. In addition, the max response was -2.48% in experiment [8] (setting [10]) and 1.82% in experiment [8] (setting [11]). Further, the result in [9] was inactive.
Take `Cn1cccc1C(=O)N1CCC[C@@]2(CCN(C(=O)Nc3cccc(F)c3)C2)C1`: the figures for the Potency in experiment [1] and in experiment [5] were > 11.4 µM (inactive) and > 46 µM (inactive), respectively. Moreover, the activity change, negative = inhibition in experiment [2] was -5.32% (inactive); in [3], 4.03% (inactive); in experiment [8] it was 4.9% (inactive). In addition, the activity, negative = inhibition in [4] was 5.29% (inactive). Further, the Potency result in experiment [6] and in experiment [7] was “inactive” throughout. Besides, the max response in experiment [8] (setting [10]) came to 9.75%; in experiment [8] (setting [11]), 17.3%. The result in [9] was inactive.
As to `c1ccc(-c2cccc(N3CCCC4(CCNCC4)C3)c2)cc1`, the Potency was > 11.4 µM (inactive) in [1] and > 46 µM (inactive) in experiment [5]. The activity change, negative = inhibition in experiment [2] was 11.2% (inactive); in [3], -11% (inactive); in experiment [8] it was 2.43% (inactive). Further, the activity, negative = inhibition in experiment [4] is 8.57% (inactive). Moreover, the Potency result in [6] and in experiment [7] was “inactive” throughout. The max response in experiment [8] (setting [10]) is -2.04%; in [8] (setting [11]), 1.36%. Further, the outcome in experiment [9] was inactive.
Regarding `COc1ccccc1CN1CC[C@@]2(CCCN(C(=O)c3cnccn3)C2)C1`, the Potency was > 11.4 µM (inactive) in experiment [1] and > 46 µM (inactive) in experiment [5]. Further, the activity change, negative = inhibition in experiment [2] is -0.652% (inactive); in [3], 0.87% (inactive); in experiment [8], 3.53% (inactive). The activity, negative = inhibition in [4] is 9.03% (inactive). For the same compound, the Potency result in experiment [6] and in [7] was “inactive” in each case. Besides, the max response was found to be 12.1% in [8] (setting [10]) and 17.4% in experiment [8] (setting [11]). In experiment [9], the outcome was inactive.
`Cn1cccc1C(=O)N1CCC2(CC1)CN(C(=O)Nc1cccc(C#N)c1)C2`: the results for the Potency in [1] and in experiment [5] were > 11.4 µM (inactive) and > 46 µM (inactive), respectively. Moreover, the activity change, negative = inhibition is -22.3% (inactive) in [2], -2.19% (inactive) in [3] and 4.61% (inactive) in experiment [8]. For the same compound, in experiment [4], the activity, negative = inhibition is -3.02% (inactive). For the same compound, the Potency result in [6] and in experiment [7] was “inactive” in each case. Besides, the max response turned out to be 11.3% in [8] (setting [10]) and 18.4% in experiment [8] (setting [11]). The result in experiment [9] was inactive.

These data come from PubChem BioAssay (NCATS).
